The source of these data is PubChem BioAssay.

Assay [1] in a line: small molecules captured by biotinylated probe aFSTL3 – biochemical, small-molecule microarray, fluorescence 635/667, stem cell growth factor project, primary screen (AID 1064).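 Also: measures binding of the biotinylated anti-FSTL3 antibody to printed compounds.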 To be noted: higher = more signal.
The nature of assay [2]: binders from COS7 lysate, DM2A8 probe, primary screen, torsin A project, cell lysate, small-molecule microarray, fluorescence 635/667 (AID 1065). The conditions noted are these: higher = more signal, COS7 lysate expressing mutant human TOR1A.
A short description of assay [3]: small molecules captured by biotinylated probe aFGF2 – biochemical, small-molecule microarray, fluorescence 635/667, stem cell growth factor project, primary screen (AID 1067).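 Also: measures binding of biotinylated aFGF2 protein to printed compounds on slides; z-score merges feature fluorescence and signal-to-noise across triplicate slides.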 To be noted: higher = more signal.
A short description of assay [4]: small molecules captured by biotinylated probe aFGF10 – biochemical, small-molecule microarray, fluorescence 635/667, stem cell growth factor project, primary screen (AID 1071).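 Also: score merges 667 nm spot intensity and signal to noise from triplicate slides.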 To be noted: higher = more signal.
Assay [5] has as its target Neurogenic locus notch homolog protein 2 (Homo sapiens) (UniProt Q04721). Kind of assay: small molecules binding Notch2 protein – biochemical, small-molecule microarray, 635 nm fluorescence, stem cell growth factors, primary screen (AID 1073). The conditions noted are these: higher = more signal.
In assay [6] the target is Pro-neuregulin-1, membrane-bound isoform (Homo sapiens) (UniProt Q02297). Kind of assay: small molecules binding neuregulin-1 protein – biochemical, small-molecule microarray, fluorescence 635/667, psychiatric disease protein project, primary screen (AID 1075).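 Also: score combines 667 nm spot fluorescence with signal to noise.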 The conditions noted are these: NRG1 binding, 635 nm fluorescence, higher = more signal.
The test system of assay [7] is Neuregulin-1 EGF-like domain. Kind of assay: small molecules binding NRG1 EGF domain – biochemical, small-molecule microarray, 635 nm fluorescence, primary screen (AID 1081).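 Also: binding of the protein to compounds printed on small-molecule microarray slides.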 The conditions noted are these: higher = more signal.
Assay [8] in a line: FRG1 expression reporter modulators in myotubes – cell-based, C2C12 myotubes, firefly/Renilla luciferase, luminescence, FRG1 inhibition for FSHD, primary screen (AID 1084). The conditions noted are these: FRG1 promoter luciferase, higher = more signal, called active from +8 up or from −8 down.
Assay [9] can be described thus: small molecules captured by biotinylated probe aFST – biochemical, small-molecule microarray, fluorescence 635/667, stem cell growth factor project, primary screen (AID 1086).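 Also: score merges 667 nm fluorescence with signal-to-noise of each printed compound spot.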 The conditions noted are these: higher = more signal.
Assay [10] is described as follows: binders of probe aHhip on microarray, primary screen, stem cell growth factor project, biochemical, small-molecule microarray, fluorescence 635/667 (AID 1087).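 Also: score merges spot fluorescence at 667nm with spot signal to noise ratio.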 The conditions noted are these: higher = more signal.
Assay [11] has as its system PRMT1 (protein arginine N-methyltransferase 1). The assay can be described thus: small molecules binding arginine methyltransferase PRMT1 – biochemical, small-molecule microarray, 635 nm fluorescence, primary screen (AID 1088).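 Also: binding of Prmt1 protein to compounds spotted on small-molecule microarray slides.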 The conditions noted are these: higher = more signal.
Assay [12] in a line: growth effects on S. cerevisiae YJM789 – YJM789 clinical isolate, OD600, 24 h, basal, primary screen (AID 1089).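 Also: growth of clinical yeast isolate S. cerevisiae YJM 789 seeded 1000 cells per well; test concentration not given here.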 To be noted: higher = more signal, called active from +8 up or from −8 down.
The nature of assay [13]: S. pombe growth modifiers, basal conditions – strain 972, OD600, 24 h, no modulator, primary screen (AID 1090).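 Also: basal condition with compound alone and no growth modifier present; test concentration not given here.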 The conditions noted are these: S. pombe 972 growth, higher = more signal, called active from +8 up or from −8 down.
Assay [14] can be described thus: budding yeast growth modifiers under rapamycin – strain BY4716, OD600, 96 h, primary screen (AID 1091). Also: test concentration not given here. The conditions noted are these: S. cerevisiae BY4716 + rapamycin, higher = more signal, called active from +8 up or from −8 down.
For assay [15], the target named is Torsin-1A-interacting protein 2 (Homo sapiens) (UniProt Q8NFQ8). The assay can be described thus: small molecules binding lysate-expressed LULL1 – cell lysate, human LULL1 lysate, 635/667 nm fluorescence, primary screen (AID 1092).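 Also: probe is lysate of COS7 cells overexpressing human LULL1; score merges per-feature 667 nm fluorescence with signal-to-noise.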 To be noted: small-molecule microarray, hLULL1 lysate binding, 635 nm fluorescence; higher = more signal.
A short description of assay [16]: optical density change of DRC41 E. coli – strain DRC41, OD650, 24 h, E. coli filamentation project, primary screen (AID 1093).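 Also: MC1000 strain lacking acrAB efflux and sulA so SOS filamentation is blocked; test concentration not given here.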 To be noted: E. coli DRC41 growth, higher = more signal, called active from +8 up or from −8 down.
The nature of assay [17]: probe aLefty2 binding to arrayed compounds – biochemical, biotinylated probe, 635/667 nm fluorescence, primary screen (AID 1094).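 Also: score merges spot fluorescence near 667 nm with spot signal-to-noise ratio.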 To be noted: small-molecule microarray, higher = more signal.
Assay [18] relates to Noggin (protein binding on small-molecule microarray). Kind of assay: small molecules binding Noggin protein – biochemical, 635/667 nm fluorescence, primary screen (AID 1095).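 Also: score merges 667 nm feature fluorescence with signal to noise over triplicate slides.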 To be noted: 635 nm fluorescence, higher = more signal.
Assay [19] deals with Neurogenic locus notch homolog protein 3 (Homo sapiens) (UniProt Q9UM47). Kind of assay: small molecules binding NOTCH3 protein – biochemical, 635/667 nm fluorescence, primary screen (AID 1096). The conditions noted are these: small-molecule microarray, 635 nm fluorescence, higher = more signal.
The nature of assay [20]: probe aEGFR binding to arrayed compounds – biochemical, biotinylated probe, 635/667 nm fluorescence, primary screen (AID 1097).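 Also: probe is a biotinylated anti-EGFR antibody binding compounds printed on slides; score combines fluorescence near 667 nm and signal to noise of each spot.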 To be noted: small-molecule microarray, higher = more signal.

SMILES strings stand for the structures. Calls of active or inactive are those of the source.

Chain of Pro-neuregulin-1, membrane-bound isoform (Homo sapiens) (Q02297 whole entry, looked up, the tested form may be a part, canonical isoform): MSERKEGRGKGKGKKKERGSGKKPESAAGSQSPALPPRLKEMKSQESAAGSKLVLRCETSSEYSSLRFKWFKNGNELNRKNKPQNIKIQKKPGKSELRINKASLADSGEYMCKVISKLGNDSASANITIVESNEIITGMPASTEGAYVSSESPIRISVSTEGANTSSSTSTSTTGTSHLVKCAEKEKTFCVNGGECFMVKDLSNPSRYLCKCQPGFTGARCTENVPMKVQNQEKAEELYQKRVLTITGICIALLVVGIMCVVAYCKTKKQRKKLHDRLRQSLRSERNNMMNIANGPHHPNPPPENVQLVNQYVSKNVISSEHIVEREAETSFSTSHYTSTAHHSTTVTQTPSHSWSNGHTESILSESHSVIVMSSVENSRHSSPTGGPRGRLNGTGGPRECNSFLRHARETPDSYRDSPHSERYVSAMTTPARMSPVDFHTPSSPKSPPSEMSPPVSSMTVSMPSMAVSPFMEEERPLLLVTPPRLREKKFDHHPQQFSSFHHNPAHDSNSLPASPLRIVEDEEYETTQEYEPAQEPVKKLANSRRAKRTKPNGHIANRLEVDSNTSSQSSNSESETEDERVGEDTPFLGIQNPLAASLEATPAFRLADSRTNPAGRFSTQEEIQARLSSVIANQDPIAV
Chain of Torsin-1A-interacting protein 2 (Homo sapiens) (Q8NFQ8 whole entry, looked up): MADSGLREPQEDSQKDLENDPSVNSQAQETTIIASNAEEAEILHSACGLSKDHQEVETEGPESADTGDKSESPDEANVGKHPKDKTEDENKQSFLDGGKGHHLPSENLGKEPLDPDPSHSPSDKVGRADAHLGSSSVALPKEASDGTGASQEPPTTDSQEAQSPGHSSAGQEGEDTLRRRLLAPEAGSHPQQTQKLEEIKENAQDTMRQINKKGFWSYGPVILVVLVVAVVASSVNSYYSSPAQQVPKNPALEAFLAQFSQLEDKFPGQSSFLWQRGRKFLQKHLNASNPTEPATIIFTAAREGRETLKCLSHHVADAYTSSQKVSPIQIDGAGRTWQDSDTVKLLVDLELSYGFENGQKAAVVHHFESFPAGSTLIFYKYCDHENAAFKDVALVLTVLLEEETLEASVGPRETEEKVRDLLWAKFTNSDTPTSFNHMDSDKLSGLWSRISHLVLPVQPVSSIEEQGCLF
Chain of Neurogenic locus notch homolog protein 3 (Homo sapiens) (Q9UM47 whole entry, looked up): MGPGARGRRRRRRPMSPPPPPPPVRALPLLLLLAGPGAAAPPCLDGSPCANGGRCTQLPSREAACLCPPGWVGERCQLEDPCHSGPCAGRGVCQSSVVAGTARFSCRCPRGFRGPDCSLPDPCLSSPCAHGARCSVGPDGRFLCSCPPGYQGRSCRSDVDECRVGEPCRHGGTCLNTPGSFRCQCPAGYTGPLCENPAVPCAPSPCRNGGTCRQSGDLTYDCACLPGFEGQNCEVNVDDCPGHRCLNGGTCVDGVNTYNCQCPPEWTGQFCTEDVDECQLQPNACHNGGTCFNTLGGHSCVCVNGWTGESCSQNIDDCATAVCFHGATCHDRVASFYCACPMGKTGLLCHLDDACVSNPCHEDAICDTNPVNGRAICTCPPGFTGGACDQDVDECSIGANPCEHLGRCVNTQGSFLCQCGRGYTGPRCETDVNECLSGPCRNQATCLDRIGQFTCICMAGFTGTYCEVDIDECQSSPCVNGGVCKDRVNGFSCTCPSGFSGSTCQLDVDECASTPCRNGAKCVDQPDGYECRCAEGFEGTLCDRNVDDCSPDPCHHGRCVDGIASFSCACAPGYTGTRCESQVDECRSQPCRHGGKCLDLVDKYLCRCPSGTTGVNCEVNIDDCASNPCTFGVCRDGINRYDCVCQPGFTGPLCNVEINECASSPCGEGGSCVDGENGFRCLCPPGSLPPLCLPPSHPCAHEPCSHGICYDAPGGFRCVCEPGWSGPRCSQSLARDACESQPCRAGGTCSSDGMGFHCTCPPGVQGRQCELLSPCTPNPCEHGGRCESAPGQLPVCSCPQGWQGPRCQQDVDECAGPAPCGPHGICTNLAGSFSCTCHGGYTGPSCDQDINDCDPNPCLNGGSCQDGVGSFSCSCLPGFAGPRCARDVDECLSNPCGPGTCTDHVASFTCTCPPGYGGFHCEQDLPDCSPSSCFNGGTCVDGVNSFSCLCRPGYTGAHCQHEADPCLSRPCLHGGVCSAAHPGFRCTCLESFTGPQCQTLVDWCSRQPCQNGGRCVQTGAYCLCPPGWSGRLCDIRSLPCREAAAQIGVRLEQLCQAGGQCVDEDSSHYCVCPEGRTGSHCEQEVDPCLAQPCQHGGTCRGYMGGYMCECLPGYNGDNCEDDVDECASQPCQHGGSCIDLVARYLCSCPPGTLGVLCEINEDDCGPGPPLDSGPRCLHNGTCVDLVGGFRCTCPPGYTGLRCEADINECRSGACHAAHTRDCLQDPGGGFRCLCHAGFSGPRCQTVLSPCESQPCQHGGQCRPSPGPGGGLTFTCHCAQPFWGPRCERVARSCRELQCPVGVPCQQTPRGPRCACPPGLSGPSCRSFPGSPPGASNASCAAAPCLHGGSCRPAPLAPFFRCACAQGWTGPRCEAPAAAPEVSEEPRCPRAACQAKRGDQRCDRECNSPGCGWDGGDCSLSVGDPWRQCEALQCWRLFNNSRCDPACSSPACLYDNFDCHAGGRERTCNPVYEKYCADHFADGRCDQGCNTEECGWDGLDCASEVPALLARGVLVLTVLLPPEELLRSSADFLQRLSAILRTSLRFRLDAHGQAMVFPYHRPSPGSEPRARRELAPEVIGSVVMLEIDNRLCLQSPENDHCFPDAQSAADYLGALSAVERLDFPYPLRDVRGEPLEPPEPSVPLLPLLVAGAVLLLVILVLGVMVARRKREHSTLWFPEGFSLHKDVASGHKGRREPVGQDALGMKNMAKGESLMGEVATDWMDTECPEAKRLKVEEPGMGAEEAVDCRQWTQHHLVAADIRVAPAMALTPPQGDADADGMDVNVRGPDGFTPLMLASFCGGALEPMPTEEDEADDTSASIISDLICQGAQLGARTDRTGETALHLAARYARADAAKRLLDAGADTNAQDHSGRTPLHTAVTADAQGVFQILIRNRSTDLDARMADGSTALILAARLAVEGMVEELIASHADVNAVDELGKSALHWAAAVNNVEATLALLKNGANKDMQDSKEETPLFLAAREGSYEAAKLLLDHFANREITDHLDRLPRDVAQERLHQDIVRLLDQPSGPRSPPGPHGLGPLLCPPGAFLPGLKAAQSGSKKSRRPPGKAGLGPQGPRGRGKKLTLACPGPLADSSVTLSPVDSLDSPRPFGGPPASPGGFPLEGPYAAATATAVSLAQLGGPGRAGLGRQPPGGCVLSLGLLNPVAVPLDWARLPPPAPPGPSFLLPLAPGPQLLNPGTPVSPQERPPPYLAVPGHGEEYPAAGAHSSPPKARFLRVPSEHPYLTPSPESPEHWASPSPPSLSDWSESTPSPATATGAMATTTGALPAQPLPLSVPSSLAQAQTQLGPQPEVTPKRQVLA

Consider `C#CCCCON=C1C[C@@H](O)[C@@H](O)[C@@H]2[C@@H]3C(=O)N(CC)C(=O)[C@@H]3CC[C@H]12`, for which the composite z-score in assay [1] is -0.281; in assay [2], 0.368; in [3] it was -0.0885; in assay [4], 0.236; in [5] it was 0.03; in [6] it was 1.16. Besides, the composite z-score in assay [7] is 0.528; in assay [9], 0.0594; in assay [10], -0.128; in [11], 1.37; in assay [15], 2.11; in assay [17] it was -0.25. Further, the composite z-score in assay [18] was 0.726; in [19] it was 0.348; in assay [20], -0.174. Moreover, the z-score in assay [8] was -0.234 (inactive); in assay [12] it was -0.276 (inactive); in assay [13], -0.26 (inactive); in assay [14], -0.247 (inactive); in assay [16], 0.216 (inactive).
On to `Cc1cc(C)c(-c2cc([C@H](C)ON=C[C@@H](C)[C@H](OCc3ccccc3)C(C)C)on2)c(C)c1`, for which the composite z-score in assay [1] is -0.355; in assay [2], 0.298; in assay [3], -0.0901; in assay [4], 0.0823; in assay [5], -0.637; in assay [6] it was -0.529. For the same compound, the composite z-score was -1.22 in assay [7]; -0.342 in [9]; 0.0505 in assay [10]; -0.903 in assay [11]; -0.91 in assay [15]; 0.0469 in assay [17]. The figures for the composite z-score in assay [18], in [19] and in assay [20] were 0.481, 0.0065 and -0.067, respectively. For the same compound, the z-score is 0.239 (inactive) in assay [8]; 0.0494 (inactive) in assay [12]; 0.217 (inactive) in [13]; 0.817 (inactive) in assay [14]; -0.461 (inactive) in assay [16].
Turning to `CO[C@H]1COC(=O)CC=C[C@@H](C)COC(=O)[C@H]2CCCN2C(=O)CC=C[C@H]1C`, the composite z-score in assay [1] was -0.867; in assay [2] it was 2.36; in assay [3] it was -0.147; in assay [4], -0.103; in assay [5] it was -0.315; in [6] it was -0.278. The composite z-score in assay [7] was 1.06; in assay [9] it was 0.0653; in [10] it was 0.445; in [11], 1.55; in assay [15], 0.128; in [17] it was -0.194. The composite z-score in assay [18] is 1.86; in assay [19], -0.341; in assay [20], 0.0129. Further, the z-score in assay [8] is -0.352 (inactive); in [12] it was 0.591 (inactive); in assay [13], -0.74 (inactive); in assay [14], 0.0488 (inactive); in assay [16] it was 0.457 (inactive).
Consider `CCOC(=O)[C@H](CC(C)C)NC(=O)CCC1CC(OC(=O)NCc2ccc3c(c2)OCO3)CC2(CCCC(COC(=O)NCc3ccccc3)O2)O1` (stereo not given in full), for which the composite z-score in assay [1] is -0.542; in assay [2] it was 0.01; in assay [3] it was -0.0667; in assay [4], 0.536; in assay [5], 0.375; in assay [6], 0.929. Besides, the composite z-score in assay [7] is 1.12; in [9], 0.986; in [10] it was -0.0994; in assay [11], 0.974; in assay [15], 1.83; in assay [17], -0.124. Also, the composite z-score in assay [18] is 0.684; in assay [19] it was 0.845; in assay [20] it was -0.0978. Further, the z-score in assay [8] is 1.61 (inactive); in [12] it was 0.177 (inactive); in [13] it was 1.12 (inactive); in [14] it was 0.0835 (inactive); in assay [16], 0.314 (inactive).
In the case of `CCN1C(=O)[C@H]2[C@H]3[C@H](O)[C@H](O)CC(=NO[C@H](C)c4cn([C@@H]5COC[C@H]5O)nn4)[C@@H]3CC[C@H]2C1=O`, the composite z-score in assay [1] was -0.258; in [2], 0.307; in [3] it was -0.0853; in [4] it was 0.307; in [5], 0.0679; in assay [6], -0.455. Moreover, the composite z-score in assay [7] was -0.14; in assay [9], 0.0423; in assay [10], -0.238; in assay [11], 0.489; in assay [15], 0.413; in [17] it was -0.129. For the same compound, the composite z-score in [18] was -0.127; in assay [19] it was 0.0689; in [20], -0.0678. Also, the z-score was 0.225 (inactive) in assay [8]; 0.415 (inactive) in assay [12]; 1.01 (inactive) in assay [13]; 1.36 (inactive) in assay [14]; 0.445 (inactive) in [16].
